Assay outcomes as filed in PubChem.
Hits are enriched below; roughly 0.98% of the tested compounds scored in any of these assays.
cardiac RTF act – cardiac RTF calcium sensitization; IANBD-labeled TnC RTF fluorescence at EC20 calcium; 0% EC20 calcium, 100% full calcium; 340,000 compounds, 0.24% hits; activation, % at 7.2 µM; AID 493008; P19429+P45379;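 active = activation above the mean over all tested compounds plus 3 SD, cut at about 30% in these data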;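 note: rise in fluorescence read as greater calcium sensitivity of cardiac thin filaments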
RTF Ca sens inh – cardiac RTF calcium desensitization; 340,000 compounds, 0.12% hits; inhibition, % at 7.15 µM; P19429+P45379; IANBD-labeled cardiac RTF, Ca2+ fluorescence;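 active = inhibition above the mean inhibition of all tested compounds plus 3 SD, cut at about 17% in these data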;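 note: assay run at fixed EC70 calcium of 1.6 mM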
Keap1 Nrf2 FP – disrupts human Keap1 binding to Nrf2 peptide; Keap1 Kelch-Nrf2 peptide fluorescence polarization, 1536-well; inhibition, % at 9.4 µM; 340,000 compounds, 0.15% hits; in the data active = inhibition above about 12%;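 note: human Keap1 Kelch domain with fluorescein labeled Nrf2 9mer peptide probe; 0% = neutral control wells and 100% = peptide positive control; higher means more block of Keap1 binding to Nrf2 peptide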
LANA-H2A inh – blocks KSHV LANA binding to histone H2A/H2B. Q9QR71. cell-free LANA-H2A/H2B peptide, fluorescence polarization. inhibition, % (test concentration not listed). 320,000 compounds, 0.6% hits; in the data active = inhibition mostly above about 10%, no sharp cut-off; inactive = mostly below about 6.7%
C-LANA FP – blocks KSHV LANA C-terminal domain binding to DNA; MBP-C-LANA/FAM-LBS DNA binding, fluorescence polarization; inhibition, % at 9 µM; 340,000 compounds, 0.078% hits;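 active = highest replicate inhibition at or above 60% at 9 µM, even if other replicates fall short; inactive = all replicates below 60% inhibition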;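 note: 0% = neutral control wells and 100% = 4 µM acridine orange control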
RTF inh confirm – confirmation of inhibitors of cardiac thin filament calcium sensitivity | 360 compounds, 8% hits | reconstituted cardiac thin filaments, calcium sensitivity fluorescence | shares compounds with RTF Ca sens inh | inhibition, % at 7.15 µM; in the data active = inhibition above about 18%
The depositor's hits bear a star; ! = not confirmed by another sample.

COCCN1CCN(Cc2nc(C3(c4ccc(C)cc4)CCCC3)no2)CC1 was read as cardiac RTF act -1, RTF Ca sens inh 19*, Keap1 Nrf2 FP -2, LANA-H2A inh -2, C-LANA FP 0 and RTF inh confirm -2.
For COc1cc(-c2nnc(SCc3cc(=O)oc4cc(O)c(O)cc34)o2)cc(OC)c1OC the results were cardiac RTF act -31, RTF Ca sens inh 30*, Keap1 Nrf2 FP -3, LANA-H2A inh 2, C-LANA FP 8 and RTF inh confirm 17*.
Screening COc1ccccc1CN1C[C@@H]2C[C@@H](c3ccc(C)cc3)N3CCC[C@@]23C1=O returned cardiac RTF act 5, RTF Ca sens inh -17, Keap1 Nrf2 FP -6, LANA-H2A inh -5 and C-LANA FP 2.
`C=CCOC(=O)c1ccccc1C(=O)OCC1CO1` (configuration not stated) gave cardiac RTF act -2, RTF Ca sens inh -2, Keap1 Nrf2 FP 0 and C-LANA FP 0.
Screening CN(Cc1cn(-c2ccccc2)nc1-c1ccc(F)cc1)C(=O)CCC(=O)O returned cardiac RTF act -6, RTF Ca sens inh 17*, Keap1 Nrf2 FP 1, LANA-H2A inh 3, C-LANA FP 2 and RTF inh confirm -6.
Screening Cc1nn(CC(=O)NCCCN2CCCC2)c(=O)c2nn(-c3ccccc3)c(C)c12 returned cardiac RTF act 1, RTF Ca sens inh 19*, Keap1 Nrf2 FP -2, LANA-H2A inh 0, C-LANA FP 1 and RTF inh confirm -1.
For CCC(Oc1ccccc1)C(=O)Nc1nnc(S(=O)(=O)N2CCCCC2)s1 (configuration not stated) the results were cardiac RTF act -2, RTF Ca sens inh 18*, Keap1 Nrf2 FP 2, LANA-H2A inh 3 and RTF inh confirm -4.
`CC1(C)CC(=O)C2=C(C1)N(Cc1ccco1)C(=O)NC2(C(F)(F)F)C(F)(F)F` gave cardiac RTF act -4, RTF Ca sens inh 18*, Keap1 Nrf2 FP 0, LANA-H2A inh 2, C-LANA FP -2 and RTF inh confirm -2.
COc1cccc(CN2CC(C(=O)N3CCN(C(C)C)CC3)CCC2=O)c1 (configuration not stated) was read as cardiac RTF act -2, RTF Ca sens inh 2, Keap1 Nrf2 FP -3, LANA-H2A inh -6 and C-LANA FP 0.
COCc1nnc(NC(=O)c2ccc(S(=O)(=O)N(CC(C)C)CC(C)C)cc2)o1 was read as cardiac RTF act 0, RTF Ca sens inh 189*, Keap1 Nrf2 FP -6, LANA-H2A inh -3, C-LANA FP 0 and RTF inh confirm -1.
c1cnc2c(c1)ccc1cccnc12 was read as cardiac RTF act 0, RTF Ca sens inh 18*!, Keap1 Nrf2 FP -1, LANA-H2A inh 21*!, C-LANA FP -2 and RTF inh confirm -7.
S=c1[nH]nc(-c2ccco2)n1/N=C/C=C/c1ccco1 was read as cardiac RTF act -12, RTF Ca sens inh 18*, Keap1 Nrf2 FP -5, LANA-H2A inh -9, C-LANA FP 9 and RTF inh confirm -9.
Screening COc1ccccc1C(=O)NCCC(=O)N(C)CC(=O)Nc1ccccc1Br returned cardiac RTF act 2, RTF Ca sens inh -1, Keap1 Nrf2 FP 3, LANA-H2A inh 1 and C-LANA FP 0.
COc1ccc(CNC(=O)CCCCCNc2nc(=S)[nH]c3ccccc23)cc1 was read as cardiac RTF act 3, RTF Ca sens inh 18*, Keap1 Nrf2 FP -1, LANA-H2A inh 0, C-LANA FP 1 and RTF inh confirm -5.
`COc1cc(NC(=O)C2CCN(S(=O)(=O)c3cccs3)CC2)cc(OC)c1` gave cardiac RTF act 0, RTF Ca sens inh -1, Keap1 Nrf2 FP -7, LANA-H2A inh -2 and C-LANA FP -2.
`CC1CCCN(CCCN2C(=O)C3C(C(=O)Nc4ccc(Cl)cc4)C4C=CC3(O4)C2C(=O)NC2CCCCC2)C1` (configuration not stated) gave cardiac RTF act -7, RTF Ca sens inh -8, Keap1 Nrf2 FP -1, LANA-H2A inh 2 and C-LANA FP 1.
`Cc1ccsc1C(=O)N1CCC(CO)(Cc2ccccc2)CC1` gave cardiac RTF act 1, RTF Ca sens inh 4, Keap1 Nrf2 FP -1, LANA-H2A inh -4 and C-LANA FP 0.
`Cc1ccc(S(=O)(=O)c2cc3ccccc3oc2=O)cc1` gave cardiac RTF act 4, RTF Ca sens inh -5, Keap1 Nrf2 FP -1, LANA-H2A inh 1 and C-LANA FP -1.
